Measured values reported in article PMC11006913.
Substitutions are numbered along the chain they refer to.

How the values were obtained:
Assay in all cases: PBM; 200 nM protein, PBS
Conditions in all cases: dsDNA, one strand shown
HOXB6 [1] = target: HOXB6 (Homo sapiens, UniProt P17509 132-218, K202E)
HOXB6 [2] = target: HOXB6 (Homo sapiens, UniProt P17509 132-218)
SIX6 [3] = target: T1, SIX6 (Homo sapiens, UniProt O95475 114-200, T165G)
T1 sequence: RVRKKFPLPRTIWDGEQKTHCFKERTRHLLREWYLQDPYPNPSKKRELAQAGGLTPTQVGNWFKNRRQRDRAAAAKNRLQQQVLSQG

HESX1 = HESX1 (Homo sapiens, UniProt Q9UBX0 95-180)
Sequence of HESX1 (Q9UBX0 95-180): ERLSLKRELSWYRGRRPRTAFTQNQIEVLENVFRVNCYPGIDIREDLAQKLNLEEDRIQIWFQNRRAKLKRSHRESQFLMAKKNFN

HOXA2 [4] = target: HOXA2 (Homo sapiens, UniProt O43364 129-215, R185T)
Sequence of HOXA2 (Homo sapiens, UniProt O43364 129-215, R185T) (O43364 129-215 R185T): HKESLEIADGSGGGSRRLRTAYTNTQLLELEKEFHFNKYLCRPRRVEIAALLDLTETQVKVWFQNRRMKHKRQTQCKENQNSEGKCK

NKX2-6 = target: T2, NKX2-6 (Homo sapiens, UniProt A6NCS4 118-204, R150C)
T2 sequence: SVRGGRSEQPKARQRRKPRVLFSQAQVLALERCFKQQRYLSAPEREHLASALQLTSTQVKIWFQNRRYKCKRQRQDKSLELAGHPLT

MSX2 [5] = target: MSX2 (Homo sapiens, UniProt P35548 130-214, R199I)
Sequence of MSX2 (Homo sapiens, UniProt P35548 130-214, R199I) (P35548 130-214 R199I): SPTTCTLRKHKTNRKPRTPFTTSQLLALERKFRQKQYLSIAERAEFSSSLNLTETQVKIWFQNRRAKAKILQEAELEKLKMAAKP

HOXA2 [6] = target: HOXA2 (Homo sapiens, UniProt O43364 129-215, R185K)
Sequence of HOXA2 (Homo sapiens, UniProt O43364 129-215, R185K) (O43364 129-215 R185K): as the sequence (O43364 129-215 R185T) above, with T57K counted along it

MSX2 [7] = target: MSX2 (Homo sapiens, UniProt P35548 130-214)
Sequence of MSX2 (Homo sapiens, UniProt P35548 130-214) (P35548 130-214): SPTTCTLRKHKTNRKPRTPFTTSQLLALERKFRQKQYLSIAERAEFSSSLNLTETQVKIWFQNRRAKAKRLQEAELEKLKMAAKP

MSX2 [8] = target: MSX2 (Homo sapiens, UniProt P35548 130-214, F161Y)
Sequence of MSX2 (Homo sapiens, UniProt P35548 130-214, F161Y) (P35548 130-214 F161Y): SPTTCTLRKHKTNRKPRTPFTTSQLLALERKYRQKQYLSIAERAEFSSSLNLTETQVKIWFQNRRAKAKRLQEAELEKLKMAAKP

HOXA2 [9] = target: HOXA2 (Homo sapiens, UniProt O43364 129-215, Y150S)
Sequence of HOXA2 (Homo sapiens, UniProt O43364 129-215, Y150S) (O43364 129-215 Y150S): as the sequence (O43364 129-215 R185T) above, with Y22S, T57R counted along it

HOXA2 [10] = target: HOXA2 (Homo sapiens, UniProt O43364 129-215)
Sequence of HOXA2 (Homo sapiens, UniProt O43364 129-215) (O43364 129-215): as the sequence (O43364 129-215 R185T) above, with T57R counted along it

ALX1 [11] = target: ALX1 (Homo sapiens, UniProt Q15699 118-204, L144V)
Sequence of ALX1 (Homo sapiens, UniProt Q15699 118-204, L144V) (Q15699 118-204 L144V): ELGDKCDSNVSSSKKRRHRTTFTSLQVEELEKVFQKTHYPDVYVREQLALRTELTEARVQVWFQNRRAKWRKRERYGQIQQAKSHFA

ALX1 [12] = target: ALX1 (Homo sapiens, UniProt Q15699 118-204, L144R)
Sequence of ALX1 (Homo sapiens, UniProt Q15699 118-204, L144R) (Q15699 118-204 L144R): as the sequence (Q15699 118-204 L144V) above, with V27R counted along it

NKX3-2 [13] = target: NKX3-2 (Homo sapiens, UniProt P78367 192-278, P234S)
Sequence of NKX3-2 (Homo sapiens, UniProt P78367 192-278, P234S) (P78367 192-278 P234S): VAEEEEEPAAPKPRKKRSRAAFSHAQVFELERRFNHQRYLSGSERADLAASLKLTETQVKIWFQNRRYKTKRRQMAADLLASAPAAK

ALX1 [14] = target: ALX1 (Homo sapiens, UniProt Q15699 118-204)
Sequence of ALX1 (Homo sapiens, UniProt Q15699 118-204) (Q15699 118-204): as the sequence (Q15699 118-204 L144V) above, with V27L counted along it

NKX3-2 [15] = target: NKX3-2 (Homo sapiens, UniProt P78367 192-278)
Sequence of NKX3-2 (Homo sapiens, UniProt P78367 192-278) (P78367 192-278): as the sequence (P78367 192-278 P234S) above, with S43P counted along it

SIX6 [16] = target: T3, SIX6 (Homo sapiens, UniProt O95475 114-200, T165A)
T3 sequence: T1 sequence with G52A

Sequence of HOXB6 (Homo sapiens, UniProt P17509 132-218, K202E) (P17509 132-218 K202E): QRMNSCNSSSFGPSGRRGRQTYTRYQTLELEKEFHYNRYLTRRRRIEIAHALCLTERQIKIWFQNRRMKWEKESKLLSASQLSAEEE
Sequence of HOXB6 (Homo sapiens, UniProt P17509 132-218) (P17509 132-218): as the sequence (P17509 132-218 K202E) above, with E71K counted along it

## CGTTGCCC
HOXB6 [1]
  binding signal: 9.13 upbm affinity estimate (log intensity, higher = more binding, comparable within an allelic series)
HOXB6 [2]
  binding signal: 9.12 upbm affinity estimate (log intensity, higher = more binding, comparable within an allelic series)

## AGTCGCCC
HOXB6 [1]
  binding signal: 8.98 upbm affinity estimate (log intensity, higher = more binding, comparable within an allelic series)
HOXB6 [2]
  binding signal: 9.09 upbm affinity estimate (log intensity, higher = more binding, comparable within an allelic series)

## TCCTAGGA
HOXB6 [1]
  binding signal: 9.13 upbm affinity estimate (log intensity, higher = more binding, comparable within an allelic series)
HOXB6 [2]
  binding signal: 9.16 upbm affinity estimate (log intensity, higher = more binding, comparable within an allelic series)

## CGGCGCGC
HOXB6 [1]
  binding signal: 9.13 upbm affinity estimate (log intensity, higher = more binding, comparable within an allelic series)
HOXB6 [2]
  binding signal: 9.19 upbm affinity estimate (log intensity, higher = more binding, comparable within an allelic series)

## CCCGGTAG
HOXB6 [1]
  binding signal: 9.07 upbm affinity estimate (log intensity, higher = more binding, comparable within an allelic series)
HOXB6 [2]
  binding signal: 9.12 upbm affinity estimate (log intensity, higher = more binding, comparable within an allelic series)

## ATTTCATA
HOXB6 [1]
  binding signal: 9.65 upbm affinity estimate (log intensity, higher = more binding, comparable within an allelic series)
HOXB6 [2]
  binding signal: 10.2 upbm affinity estimate (log intensity, higher = more binding, comparable within an allelic series)

## TCATATCA
SIX6 [3]
  binding signal: 11.2 upbm affinity estimate (log intensity, higher = more binding, comparable within an allelic series)

## GCGCTCCC
HOXB6 [1]
  binding signal: 9.05 upbm affinity estimate (log intensity, higher = more binding, comparable within an allelic series)
HOXB6 [2]
  binding signal: 8.94 upbm affinity estimate (log intensity, higher = more binding, comparable within an allelic series)

## AGACACCA
SIX6 [3]
  binding signal: 10.5 upbm affinity estimate (log intensity, higher = more binding, comparable within an allelic series)

## GCATAAAC
HESX1
  binding signal: 7.44 upbm affinity estimate (log intensity, higher = more binding, comparable within an allelic series)

## CTGGCTCC
HOXA2 [4]
  binding signal: 7.01 upbm affinity estimate (log intensity, higher = more binding, comparable within an allelic series)
NKX2-6
  binding signal: 9.34 upbm affinity estimate (log intensity, higher = more binding, comparable within an allelic series)
MSX2 [5]
  binding signal: 9.47 upbm affinity estimate (log intensity, higher = more binding, comparable within an allelic series)
HOXA2 [6]
  binding signal: 10.3 upbm affinity estimate (log intensity, higher = more binding, comparable within an allelic series)
MSX2 [7]
  binding signal: 9.34 upbm affinity estimate (log intensity, higher = more binding, comparable within an allelic series)
MSX2 [8]
  binding signal: 9.4 upbm affinity estimate (log intensity, higher = more binding, comparable within an allelic series)
HOXA2 [9]
  binding signal: 10.5 upbm affinity estimate (log intensity, higher = more binding, comparable within an allelic series)
HOXA2 [10]
  binding signal: 6.91 upbm affinity estimate (log intensity, higher = more binding, comparable within an allelic series)

## GACCGCCC
HOXA2 [4]
  binding signal: 7.33 upbm affinity estimate (log intensity, higher = more binding, comparable within an allelic series)
ALX1 [11]
  binding signal: 6.66 upbm affinity estimate (log intensity, higher = more binding, comparable within an allelic series)
HOXA2 [6]
  binding signal: 10.1 upbm affinity estimate (log intensity, higher = more binding, comparable within an allelic series)
ALX1 [12]
  binding signal: 6.49 upbm affinity estimate (log intensity, higher = more binding, comparable within an allelic series)
HOXA2 [9]
  binding signal: 10.4 upbm affinity estimate (log intensity, higher = more binding, comparable within an allelic series)
NKX3-2 [13]
  binding signal: 10.5 upbm affinity estimate (log intensity, higher = more binding, comparable within an allelic series)
ALX1 [14]
  binding signal: 6.57 upbm affinity estimate (log intensity, higher = more binding, comparable within an allelic series)
HOXA2 [10]
  binding signal: 7.29 upbm affinity estimate (log intensity, higher = more binding, comparable within an allelic series)
NKX3-2 [15]
  binding signal: 10.5 upbm affinity estimate (log intensity, higher = more binding, comparable within an allelic series)

## CCGACACC
SIX6 [3]
  binding signal: 10.4 upbm affinity estimate (log intensity, higher = more binding, comparable within an allelic series)
SIX6 [16]
  binding signal: 10.3 upbm affinity estimate (log intensity, higher = more binding, comparable within an allelic series)

## GAGAATGA
HESX1
  binding signal: 7.23 upbm affinity estimate (log intensity, higher = more binding, comparable within an allelic series)

## AGGTGTGA
SIX6 [3]
  binding signal: 10.5 upbm affinity estimate (log intensity, higher = more binding, comparable within an allelic series)

## CGACACCC
SIX6 [3]
  binding signal: 10.5 upbm affinity estimate (log intensity, higher = more binding, comparable within an allelic series)
